# Rows were chosen to be rich in hits. Some 19% of all compounds tested hit in one or more screens of this group.
# KB-V1 cytotox = kills drug-selected multidrug resistant KB-V1 cells; KB-V1 MDR cells viability, CellTiter-Glo, 72 h; Potency, µM (series often up to 46.1 µM), actives largely listed as cytotoxic; 400,000 compounds, 3.4% hits; AID 1347076; also: nearly all actives have a fitted effect of over 60% in size
#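 Cytotoxicity toward P-gp-expressing KB-V1 cells was determined as loss of CellTiter-Glo luminescence after 72 h at 37 degrees C. Compounds were tested in quantitative HTS format across a concentration range, with curves fitted to normalized data.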
# HT1080-NT tox = kills 2HG-producing HT-1080-NT fibrosarcoma cells; HT-1080-NT fibrosarcoma viability, CellTiter-Glo ATP luminescence, 48 h; Potency, µM (series often up to 46.1 µM), for inactives: at the highest dose activity, negative = less viability, most hits filed as cytotoxic; 360,000 compounds, 1.6% hits; AID 686970;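 also: NT is the 2HG producing partner of a matched IDH1 knockdown line; 0% = DMSO-treated cells and -100% = media-only wells without cells; nearly all actives have a fitted effect of over 55% in size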
#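 Read-out is CellTiter-Glo luminescence after 10 minutes at room temperature, following 48 hours' compound treatment of HT-1080-NT cells (750 cells/well, RPMI, 5% FBS, 37 degrees C).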
# KB-3-1 tox = kills parental KB-3-1 adenocarcinoma cells; KB-3-1 viability, CellTiter-Glo ATP luminescence, 72 h; Potency, µM (doses to about 46.1 µM), usual class: cytotoxic; 400,000 compounds, 1.4% hits; also: nearly all actives have a fitted effect of over 60% in size
#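 Luminescent ATP read-out (CellTiter-Glo) measures survival of drug-naive KB-3-1 cells after 72 h compound exposure at 37 °C. Titration series was screened from lowest to highest concentration, with DMSO vehicle plates as background controls.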
# TDP1 cell noCPT = qHTS for Inhibitors of human tyrosyl-DNA phosphodiesterase 1 (TDP1): qHTS in cells in absence of CPT | DT40 Tdp1-/- hTDP1 cells, no CPT, ATP luminescence, 48 h | Potency, µM (series often up to 46.2 µM), for inactives: at the highest dose activity change, negative = growth inhibition, actives largely listed as inhibitors | 420,000 compounds, 15% hits; also: nearly all actives have a fitted effect of over 55% in size
#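 Seeded 400 DT40-hTDP1 cells/well (vehicle DMSO, no 20 nM CPT); pinned compounds; ≥48 hr at 37 °C; CellTiter-Glo luminescence as viability measure.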
# TDP1 cell CPT = growth inhibition of DT40 Tdp1-/-;hTDP1 cells with camptothecin (screen for TDP1 inhibitors); Potency, µM (highest dose often 46.2 µM), for the others: top-dose activity change, negative = growth inhibition, most hits filed as inhibitors; 420,000 compounds, 12% hits; AID 686979; chicken DT40 Tdp1-/-;hTDP1 cells + 20 nM CPT, ATP luminescence, 48 h; also: nearly all actives have a fitted effect of over 55% in size
#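 Cell growth measured by CellTiter-Glo luminescence after a minimum 48 h, 37 C compound exposure with 20 nM CPT in Tdp1-knockout DT40 cells stably expressing hTDP1, seeded 400/well; qHTS titration format.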
# HT1080 IDH1KD tx = kills HT-1080 cells with IDH1 knockdown; HT-1080 IDH1 knockdown viability, ATP luminescence, 48 h; Potency, µM (series often up to 46.1 µM), for inactives: at the highest dose activity, negative = toxicity, hits mostly cytotoxic; 360,000 compounds, 2% hits;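 also: 0% = DMSO wells and -100% = cell-free medium wells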
#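 After a 2 h attachment period, IDH1KD HT-1080 cells took pin-transferred compound for 48 h at 37 °C; ATP-based luminescence after 10 min room-temperature reagent incubation reported viability.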
# Active calls of the source: *; i = inactive; ? = inconclusive; · = no result given; [ ] = dose if it differs, or a comment. Calls follow the shape of the dose curve; as a rule, active = well fitted curve in the direction sought with a large enough effect; inconclusive = small, poorly fitted or top-dose-only effect, or another doubt; inactive = no such curve, though single readings can be large; an effect the other way counts as inactive or inconclusive. Unless noted, % is scaled to controls: 0 for no effect and ±100 for the full control effect; potency is read from the fitted curve at half-maximal effect.
SMILES,KB-V1 cytotox,HT1080-NT tox,KB-3-1 tox,TDP1 cell noCPT,TDP1 cell CPT,HT1080 IDH1KD tx
O=C(CCN1C(=O)COc2ccccc21)NCCCN1CCc2ccccc2C1,i,2%,i,-2%,2%,7%
Cc1ccc(S(=O)(=O)N2CCN(c3nc(-c4cccs4)nc(C)c3C)CC2)cc1,i,·,i,8%,10%,·
CCOc1ccc(CNC(=O)C2CCCN(S(=O)(=O)N3CC(C)CC(C)C3)C2)cc1OC (stereo not drawn),i,3%,i,-18%,-22%,14%
CC(=O)NCCC(=O)Nc1ncc(S(=O)(=O)c2ccc([N+](=O)[O-])cc2)s1,i,-1%,i,-17%,-19%,-4%
N#Cc1cccc(S(=O)(=O)N2CCN(S(=O)(=O)c3ccc4c(c3)OCCO4)CC2)c1,i,·,i,-1%,11%,·
Cc1occc1C(=O)N/N=C/c1c[nH]c2ccccc12,i,-15%,i,-7%,-7%,-11%
Fc1ccc(C2=CC(c3ccc(F)cc3)n3c(nc4ccccc43)N2)cc1 (stereo not drawn),?,·,?,5.2µM*,15µM*,·
CS(=O)(=O)c1cnc(-c2ccccc2)nc1Oc1ccc(Cl)cc1,i,-7%,i,-3%,-3%,-9%
CCOC(=O)Cn1c(CN(C)Cc2ccccc2)nc2c1c(=O)n(C)c(=O)n2C,i,-6%,i,12µM*,9.2µM*,-16%
OC/C(Br)=C(\Br)CO,i,2%,i,1%,5%,9%
COc1ccc(S(=O)(=O)N(CC(=O)N2CCN(C)CC2)c2ccccc2)cc1OC,i,-2%,i,-13%,-5%,-4%
COc1ccc(OC)c(NC(=O)CCc2c(C)nc3c(-c4ccccc4)c(C)nn3c2C)c1,?,·,?,21µM*,?,·
COc1cccc(-n2c(SCC(=O)Nc3c(C)cc(C)cc3C)nc3c([nH]c4ccccc43)c2=O)c1,?,·,i,13µM*,12µM*,·
CC(=O)Nc1ccc(S(=O)(=O)N2CCN(c3ncccn3)CC2)cc1,i,-1%,i,-28%,-26%,-6%
O=C(NCC1(N2CCCCC2)CCCCC1)c1ccc(-n2cc(NC(=O)c3cccnc3)cn2)cc1,·,·,·,?,-5%,·
CCCS/C(N)=N/N=C/c1ccccc1O,?,-4%,?,18µM*,?,-8%
CCOc1ccc(C2OC(=O)Cc3cc(OC)c(OC)cc32)cc1 (stereo not drawn),i,4%,i,-15%,-16%,0%
O=C1CCC[C@@H]2C[C@@]3(C[C@@H]4CCN1[C@H]24)Nc1cc(Cl)ccc1NC3=NC1CCCCC1,i,1%,i,?,?,0%
O=C(CSc1ncnc2nc[nH]c12)Nc1nnc(SCc2ccc(Cl)c(Cl)c2)s1,i,-17%,i,18µM*,-28%,-11%
CCCC(C)C(=O)Nc1nnc(CCc2ccccc2)s1 (stereo not drawn),i,-4%,i,?,?,0%
COC(=O)C1CN(C(=O)COc2ccc(Cl)cc2C)c2ccccc2O1 (stereo not drawn),i,20%,i,16%,2%,11%
CC(=O)Nc1cc2nc(C)n(Cc3ccccc3[N+](=O)[O-])c2nc1C,?,-6%,i,27%,-16%,4%
COC(=O)C1=C(C)N(Cc2ccccc2)C(=NCc2cccc(Cl)c2)N[C@H]1c1ccccc1,i,-12%,i,21µM*,12µM*,-14%
O=C(/C=C\c1ccco1)Nc1ccc(N2CCN(C(=O)c3ccccc3)CC2)cc1,23µM*,-1%,i,?,?,-1%
O=C(NCCc1nnc2n1CCN(Cc1ccc(F)cc1)CC2)c1ccco1,·,·,·,-1%,0%,·
SMILES,KB-V1 cytotox,HT1080-NT tox,KB-3-1 tox,TDP1 cell noCPT,TDP1 cell CPT,HT1080 IDH1KD tx
O=[N+]([O-])c1ccc(CNc2ccc(F)cc2)s1,?,-2%,i,?,-14%,2%
O=c1c2ccccc2sc2ccc(NCCCN3CCOCC3)cc12,i,-13%,i,23µM*,?,-14%
CC(O)(COc1ccccc1)c1ccc2c(c1)CN(Cc1cccc3cccnc13)CCO2 (stereo not drawn),·,·,·,?,14%[9.04 µM],·
CCOC(=O)N1CCC(NC(=O)c2ccc3c(c2)N(Cc2ccc(F)cc2)CCS3)CC1,?,-25%,?,23µM*,23µM*,-15%
CCOc1ccc(NC(=O)C(=O)c2cc(C)n(-c3cc(C)cc(C)c3)c2C)cc1,i,·,i,21µM*,?,·
CCOC(=O)N1CCC(NC(=O)C2CCN(Cc3nc(-c4ccc(CC)cc4)oc3C)CC2)CC1,i,24%,i,?,?,-3%
CSc1cccc(NC(=O)C(=O)NCc2ccccc2)c1,i,-25%,i,-8%,-2%,-1%
O=S1(=O)CCOC[C@H](Cc2ccccc2)N1Cc1cccc(C(F)(F)F)c1,?,-28%,i,?,18µM*,0%
O=C(Cc1ccc(OCc2ccccc2)cc1)NCc1ccc2c(c1)OCO2,i,24%,i,7.3µM*,?,3%
O=C(COc1ccccc1[N+](=O)[O-])NCCCN1CCCC1=O,i,3%,i,8%,1%,0%
COc1ccc(CNCC(O)(c2ccc(Cl)cc2)c2ccc(Cl)cc2)cc1,?,?,?,18µM*,15µM*,?
CCN(CC)S(=O)(=O)c1ccc2oc(C(=O)NCCCN3CCOCC3)c(C)c2c1,i,9%,i,-4%,1%,0%
Cn1nc(C(=O)NCc2ccccc2Cl)c2c1-c1ccccc1S(=O)(=O)C2,i,5%,i,?,?,-1%
CCOc1ccc2c(c1)OC(c1ccc(OC)cc1)(C(F)(F)F)NC2=O (stereo not drawn),5.2µM*,?,5.2µM*,3.3µM*,3.3µM*,4.6µM*
CCOc1ncccc1C(=O)Nc1cc(S(=O)(=O)N2CCOCC2)ccc1OCC(F)(F)F,i,-9%,i,?,-12%,2%
CCCc1cc2c(=O)c(-c3ccc4c(c3)OCCO4)coc2cc1OS(C)(=O)=O,10µM*,-3%,?,?,?,-8%
O=C(Nc1ccccc1Br)C1CCN(C(=O)Cc2ccccc2)CC1,i,17%,i,12%,11%,9%
Clc1cccc(CNc2ccn3nc(-c4ccc(OCCN5CCOCC5)cc4)cc3n2)c1,?,16µM*,?,12µM*,8.2µM*,?
COc1ccccc1NC(=O)c1c(Nc2ccccc2C)sc(C(=O)Nc2cccc(Cl)c2)c1N,?,?,?,?,21µM*,?

# Bioassay records deposited in PubChem BioAssay by National Center for Advancing Translational Sciences (NCATS).
